Test results from the supplement of paper PMC8728848.
The sample as a whole holds a higher share of the strongest signals than the screen did.

Assays:
Assay in all cases: glycan array binding signal (z-score within array); higher = stronger binding
Details in all cases: glycan notation: IUPAC condensed, linker removed
[1] = biological target: Fuc(a1-2)Gal
Method in brief: (§1)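 Negative Z-scores can be read as non-binding. The Z-score is calculated within each array and then averaged across arrays of one protein sequence at different concentrations or buffers and across linkers. Arrays, 3228 in all, were curated from the Consortium for Functional Glycomics database and kept only where the protein sequence was available.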

[2] = biological target: Fuc(a1-2)Gal(b1-3)GlcNAc(b1-2)Man(a1-3)[Fuc(a1-2)Gal(b1-3)GlcNAc(b1-2)Man(a1-6)]Man(b1-4)GlcNAc(b1-4)GlcNAc
Method in brief: as §1

[3] = biological target: Fuc(a1-2)Gal(b1-3)GlcNAc(b1-3)[Gal(b1-4)GlcNAc(b1-6)]Gal(b1-4)Glc
Method in brief: as §1

[4] = biological target: Fuc(a1-2)Gal(b1-4)Fuc(a1-3)]GlcNAc(b1-2)Man(a1-3)[Fuc(a1-2)Gal(b1-4)[Fuc(a1-3)]GlcNAc(b1-2)Man(a1-6)]Man(b1-4)GlcNAc(b1-4)GlcNAc
Method in brief: as §1

[5] = biological target: Fuc(a1-2)Gal(b1-4)GlcNAc
Method in brief: as §1

[6] = biological target: Fuc(a1-2)[Gal(a1-3)]Gal
Method in brief: as §1

[7] = biological target: Fuc(a1-2)[Gal(a1-3)]Gal(b1-4)GlcNAc(b1-2)Man
Method in brief: as §1

[8] = biological target: Fuc(a1-2)[GalNAc(a1-3)]Gal(b1-3)GlcNAc(b1-3)GalNAc
Method in brief: as §1

[9] = biological target: Fuc(a1-2)[GalNAc(a1-3)]Gal(b1-4)GlcNAc(b1-6)GalNAc
Method in brief: as §1

[10] = biological target: Fuc(a1-2)[GalNAc(a1-3)]Gal(b1-4)[Fuc(a1-3)]GlcNAc
Method in brief: as §1

[11] = biological target: Fuc(a1-2)[GalNAc(a1-3)]Gal(b1-4)[Fuc(a1-3)]GlcNAc(b1-3)GalNAc
Method in brief: as §1

[12] = biological target: Fuc(a1-3)[Gal(b1-4)]GlcNAc(b1-2)Man
Method in brief: as §1

[13] = biological target: Gal(a1-3)Gal(b1-4)[Fuc(a1-3)]GlcNAc(b1-2)Man(a1-3)[Gal(a1-3)Gal(b1-4)[Fuc(a1-3)]GlcNAc(b1-2)Man(a1-6)]Man(b1-4)GlcNAc(b1-4)GlcNAc
Method in brief: as §1

[14] = biological target: Gal(a1-4)Gal(b1-3)GlcNAc(b1-2)Man(a1-3)[Gal(a1-4)Gal(b1-3)GlcNAc(b1-2)Man(a1-6)]Man(b1-4)GlcNAc(b1-4)GlcNAc
Method in brief: as §1

[15] = biological target: Gal(b1-2)Gal
Method in brief: as §1

[16] = biological target: Gal(b1-3)GalNAc
Method in brief: as §1

[17] = biological target: Gal(b1-3)GlcNAc(b1-3)GalNAc
Method in brief: as §1

[18] = biological target: Gal(b1-3)[Neu5Ac(b2-6)]GalNAc
Method in brief: as §1

[19] = biological target: Gal(b1-4)GalNAc(a1-3)[Fuc(a1-2)]Gal(b1-4)GlcNAc
Method in brief: as §1

[20] = biological target: Gal(b1-4)Glc6S
Method in brief: as §1

[21] = biological target: Gal(b1-4)GlcNAc(b1-2)Man(a1-6)[GlcNAc(b1-2)Man(a1-3)]Man(b1-4)GlcNAc(b1-4)GlcNAc
Method in brief: as §1

[22] = biological target: Gal(b1-4)GlcNAc(b1-2)[Gal(b1-4)GlcNAc(b1-6)]Man(a1-6)[Gal(b1-4)GlcNAc(b1-2)Man(a1-3)]Man(b1-4)GlcNAc(b1-4)GlcNAc
Method in brief: as §1

[23] = biological target: Gal(b1-4)GlcNAc(b1-3)Gal(b1-4)GlcNAc(b1-2)Man(a1-3)[Gal(b1-4)GlcNAc(b1-3)Gal(b1-4)GlcNAc(b1-2)Man(a1-6)]Man(b1-4)GlcNAc(b1-4)GlcNAc
Method in brief: as §1

[24] = biological target: Gal(b1-4)GlcNAc(b1-3)Gal(b1-4)GlcNAc(b1-2)[Gal(b1-4)GlcNAc(b1-3)Gal(b1-4)GlcNAc(b1-6)]Man(a1-6)[Gal(b1-4)GlcNAc(b1-3)Gal(b1-4)GlcNAc(b1-2)Man(a1-3)]Man(b1-4)GlcNAc(b1-4)GlcNAc
Method in brief: as §1

[25] = biological target: Gal(b1-4)GlcNAc(b1-3)Gal(b1-4)GlcNAc(b1-3)Gal(b1-4)GlcNAc(b1-2)Man(a1-3)[Gal(b1-4)GlcNAc(b1-3)Gal(b1-4)GlcNAc(b1-3)Gal(b1-4)GlcNAc(b1-2)Man(a1-6)]Man(b1-4)GlcNAc(b1-4)[Fuc(a1-6)]GlcNAc
Method in brief: as §1

[26] = biological target: Gal(b1-4)GlcNAc(b1-3)Gal(b1-4)GlcNAc(b1-3)Gal(b1-4)GlcNAc(b1-3)Gal(b1-4)GlcNAc(b1-2)[Gal(b1-4)GlcNAc(b1-3)Gal(b1-4)GlcNAc(b1-3)Gal(b1-4)GlcNAc(b1-3)Gal(b1-4)GlcNAc(b1-6)]Man(a1-6)[Gal(b1-4)GlcNAc(b1-3)Gal(b1-4)GlcNAc(b1-3)Gal(b1-4)GlcNAc(b1-3)Gal(b1-4)GlcNAc(b1-2)Man(a1-3)]Man(b1-4)GlcNAc(b1-4)[Fuc(a1-6)]GlcNAc
Method in brief: as §1

[27] = biological target: Gal(b1-4)GlcNAc(b1-3)Gal(b1-4)GlcNAc(b1-3)[Gal(b1-4)GlcNAc(b1-3)Gal(b1-4)GlcNAc(b1-6)]GalNAc
Method in brief: as §1

[28] = biological target: Gal(b1-4)GlcNAc(b1-6)GalNAc
Method in brief: as §1

[29] = biological target: Gal(b1-4)GlcNAc(b1-6)[Gal(b1-3)]GalNAc
Method in brief: as §1

[30] = biological target: Gal3S(b1-4)[Fuc(a1-3)]GlcNAc6S
Method in brief: as §1

[31] = biological target: Gal6S(b1-4)GlcNAc
Method in brief: as §1

[32] = biological target: GalNAc(a1-3)Gal
Method in brief: as §1

B1: Epa19 (Candida glabrata) (protein)
chain: MGSSHHHHHHSSGLVPRGSHMASSKDPTRFPIGCSPQVLKTQPGLAVKLYSYGHPVPGCSYITYQYPDFPRSGYKKERKLADITGVNGKIDIDLKPNDPCRVLTGHLPSNYNYPDTLTYTNFTMILYGYFQPKVTGYHTFNLEADDLLFMNLGAGNAFDCCKAESTLDNFGNYQSYSLWGSDYAKANITVFLVSGVYYPIRLFYVNRDNNAVIDFSFTTEFDKEKVHDFTSYFFSASDGEQCPGSV
glycan array binding signal (z-score) [1]: -0.231 | glycan array binding signal (z-score) [2]: 0.072 | glycan array binding signal (z-score) [3]: -0.333 | glycan array binding signal (z-score) [4]: 2.57 | glycan array binding signal (z-score) [5]: -0.459 | glycan array binding signal (z-score) [6]: -0.947 | glycan array binding signal (z-score) [7]: 0.045 | glycan array binding signal (z-score) [8]: 2.07 | glycan array binding signal (z-score) [9]: 0.209 | glycan array binding signal (z-score) [10]: -0.301 | glycan array binding signal (z-score) [11]: 1.08 | glycan array binding signal (z-score) [12]: -0.217 | glycan array binding signal (z-score) [13]: 2.47 | glycan array binding signal (z-score) [14]: -0.21 | glycan array binding signal (z-score) [15]: -0.099 | glycan array binding signal (z-score) [16]: -0.306 | glycan array binding signal (z-score) [17]: -0.204 | glycan array binding signal (z-score) [18]: 2.39 | glycan array binding signal (z-score) [19]: -0.193 | glycan array binding signal (z-score) [20]: 2.4 | glycan array binding signal (z-score) [21]: 0.102 | glycan array binding signal (z-score) [22]: -1.26 | glycan array binding signal (z-score) [23]: 2.29 | glycan array binding signal (z-score) [24]: 0.736 | glycan array binding signal (z-score) [25]: 0.256 | glycan array binding signal (z-score) [26]: 0.024 | glycan array binding signal (z-score) [27]: 1.4 | glycan array binding signal (z-score) [28]: -0.146 | glycan array binding signal (z-score) [29]: 0.35 | glycan array binding signal (z-score) [30]: 0.49 | glycan array binding signal (z-score) [31]: -0.372 | glycan array binding signal (z-score) [32]: -0.246
